# Hit rate of the full screen: of about 1,800 compounds, fewer than 10 were called active. A selection follows. A number with no mark means an inactive call.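 The calls were made as follows: active = inhibition of granule release above a set limit; inactive = the rest.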
# Test: LAMP-1 surface externalization blockers in TALL-104 cells – cell-based, flow cytometry, validation set (AID 651664)
# Details: TALL-104 LAMP-1 externalization, at 15.2 µM, hits give high values, stimulated with thapsigargin and PMA
row,Compound,inhibition
1,COc1cc(N)cc(NC(=O)c2ccncc2)c1,-0.4%
2,Fc1ccccc1/C=N/Nc1nn[nH]n1,-1.6%
3,CC(=O)COc1ncn(-c2ccccc2)n1,0.2%
4,CCC(C)(C)NC(=O)C(c1ccco1)N(C(=O)Cn1nnc2ccccc21)c1ccc2c(c1)OCO2 (configuration not stated),-0.1%
5,COC(=O)c1ccc(CSc2nc3ccccc3c(=O)n2-c2ccccc2)o1,-0.9%
6,CC(NC(=O)NCCCC(=O)O)(C(F)(F)F)C(F)(F)F,2%
7,CCCCN(CCCC)C(=S)N/N=C/c1c(C)[nH]n(-c2ccccc2)c1=O,-0.4%
8,Cc1csc(NC(=O)Cc2coc3cc(C)c(C(C)C)cc23)n1,-2.3%
9,CC(C)(C)NC(=O)Cc1ccc(S(=O)(=O)N2CCCC2)s1,-1.8%
10,Cn1c(Cl)c(C(=O)Nc2ccccc2)c2ccccc21,-1.3%
11,Nc1nc(CSc2nc3ccccc3s2)nc(N2CCCCC2)n1,3.2%
12,COC(=O)c1ccccc1NC(=O)c1ccc(COc2ccc(C)c(C)c2)o1,-0.1%
13,O=C(NCC1CCCO1)/C(=C\c1ccco1)NC(=O)c1ccccc1 (configuration not stated),-2.2%
14,Cc1ccc2c(c1Br)/C(=N/N1C(=O)c3ccccc3C1=O)C(=O)N2,-3.6%
15,CCCS(=O)(=O)N1CCCC(C(=O)NCCN(Cc2ccccc2)C(C)C)C1 (configuration not stated),-0.7%
16,CCCn1c2c(c(O)c(C(=O)Nc3ccccc3)c1=O)CCCC2,1.8%
17,O=C(Cn1cnc2ccccc2c1=O)c1ccc2ccccc2c1,0%
18,[O-]C1=N/[N+](=C/c2ccccc2Cl)CC1,-2.2%
19,Nc1ncnc2nc(SCc3ccc(Cl)cc3Cl)[nH]c12,6.3%
20,CC(=O)N1CCc2cc(NS(=O)(=O)c3cccs3)ccc21,-1.2%
21,Cc1cc(NC(=O)c2cccc3ccccc23)cc(C)c1OCC(=O)N1CCOCC1,-2.8%
22,COC(=O)c1cc(NC(=O)CN(c2ccc3c(c2)OCO3)S(C)(=O)=O)ccc1Cl,1.7%
23,C/C(=N/OC(=O)c1ccc(F)cc1)c1ccc(C)cc1,0.7%
24,CCOC(=O)c1c(C(C)(C)C)oc2ccc(O)cc12,1.3%
25,O=C1c2ccccc2-c2c1nc1c([n+]2[O-])CCCC1,-5.1%

row,Compound,inhibition
1,CO/N=C/C(=N\Nc1ccc(OC)cc1)C(=O)c1ccc(OC)cc1,0.7%
2,CCOc1c(Cl)cc(C(=O)Nc2ccccc2-c2ccccc2)cc1Cl,-0.6%
3,NC(=O)NC(=O)CSc1nc(-c2ccccc2)c(-c2ccccc2)n1CC1CCCO1 (configuration not stated),3.8%
4,CCOC(=O)C1CCN(C(=O)CN(c2cc(OC)ccc2OC)S(=O)(=O)c2ccccc2)CC1,-2.6%
5,N#Cc1ccc(C(=O)Nc2ccc(S(=O)(=O)NC3=NCCCCC3)cc2)cc1,4.4%
6,CCc1ccc2c(c1)c(N=NC1=NC(=O)CS1)c(O)n2CC,-0.4%
7,CC1CCCN(C(=O)C2CCN(CC3CC=CCC3)CC2)C1 (configuration not stated),-1.1%
8,COc1ccc(-c2cn[nH]c2N)cc1OC,2.5%
9,COc1ccc(C(C)=O)cc1CN1C(=O)NC2(CCCCC2)C1=O,-0.4%
10,OCCN=c1cc(-c2ccccc2)oc2ccc(Cl)cc12,3.5%
11,O=C1c2ccccc2NC(c2cnc3ccccc3n2)N1O (configuration not stated),-0.6%
12,CN=C(NC)SC1CC(=O)N(c2ccccc2)C1=O (configuration not stated),3.9%
13,COCCCNC(=O)C1CCC(=O)N1Cc1ccccc1Cl (configuration not stated),0.7%
14,OCCSc1ncnc2c1oc1ccccc12,-1.3%
15,Cc1ccc(S(=O)(=O)N2CCOCC2)cc1C(=O)OCC(=O)N1CCc2ccccc2C1,-0.4%
16,C=C(C)CN1C(=O)C(O)(CC(=O)c2ccc3c(c2)OCCO3)c2ccccc21 (configuration not stated),1.5%
17,COc1ccc(CN2CCOCC2)cc1,1.5%
18,CC1(C)Cc2c(sc3ncn4nc(-c5ccco5)nc4c23)CO1,-1.3%
19,COc1ccc(S(=O)(=O)N(C)CC(=O)Nc2ccccc2C(F)(F)F)cc1OC,-1.6%
20,CN1CCN(C(=O)c2ccc3c(c2)NC(=O)C(N2CCOCC2)S3)CC1 (configuration not stated),3.1%
21,CC1=NC(=O)C(N=Nc2ccccc2)N1c1ccccc1 (configuration not stated),-2.8%
22,CCCCN(CCCC)CP(=O)(c1ccccc1)c1ccccc1,0%
23,CC(C)(C)NC(=O)C1Cc2ccccc2CN1C(=O)Nc1cccc(Cl)c1 (configuration not stated),3.6%
24,N/C(=N\OC(=O)c1ccc(Cl)cc1Cl)c1ccc(Cl)cc1,5.2%
25,O=c1[nH]c2c(s1)C(c1ccccc1)C1C3CCC(C3)C1S2 (configuration not stated),0.8%

row,Compound,inhibition
1,CSCC[C@H](NC(=O)NCCC1=CCCCC1)C(=O)O,1.1%
2,Cc1cnc(NC(=O)c2ccc3c(c2)C(=O)N(Cc2ccco2)C3=O)s1,-1.3%
3,O=C(/C=N/O)Nc1ccc(F)cc1,-2.8%
4,O=c1cc(N2CCc3ccccc3C2)[nH]c(=O)n1C1CCCCC1,8.4%
5,CCN(CC)C(=O)CSc1nc2ccccc2c(=O)[nH]1,0.4%
6,COc1ccc(CCNC(=O)c2ccccc2NC(=O)c2ccco2)cc1OC,-1.7%
7,Cc1cccc(N2CCN(CC(=O)Nc3ccc(-n4cnnn4)cc3)CC2)c1C,-0.6%
8,O=S(=O)(CCc1nc2ccccc2o1)c1ccc(Cl)c(Cl)c1,-2.2%
9,CC(=O)C(C)Oc1ncn(-c2ccccc2)n1 (configuration not stated),-3%
10,O=C(Oc1ccccc1)N1CCN(c2ccc(F)cc2)CC1,6.6%
11,CCC(C#CCN1CCCCC1)(CC)OCCC#N,25.8%
12,C=CCn1c(-c2ccco2)n[nH]c1=S,-0.5%
13,N/C(=N\OS(=O)(=O)c1ccccc1)c1ccncc1,-2.3%
14,COC(=O)c1ccc(CN2CCN(Cc3ccc(C(=O)OC)o3)CC2)o1,2.2%
15,O=c1[nH]c(CO)nc2c1oc1ccccc12,-3.5%
16,Clc1ccc(-c2nnnn2-c2ccc(Cl)c(Cl)c2)cc1Cl,-0.4%
17,CCOC(=O)c1ccc(N2C(=O)CC(Sc3nnc(C)s3)C2=O)cc1 (configuration not stated),-0.5%
18,Cn1cnnc1Sc1cc(N2CCN(S(=O)(=O)c3ccc(Cl)c(Cl)c3)CC2)ccc1[N+](=O)[O-],0.3%
19,COc1ccccc1N(C(=O)c1ccco1)C(C(=O)NC1CCCC1)c1cccnc1 (configuration not stated),-0.8%
20,CC(=O)c1ccc(NC(=O)Nc2ccc(NS(=O)(=O)c3ccc(C)cc3)cc2)cc1,-2.9%
21,Cc1cccc(CC(Cc2nc3ccccc3[nH]2)c2nc3ccccc3[nH]2)c1 (configuration not stated),94.4% (active)
22,COC(=O)C1CCN(c2cc(=O)n(C3CCCCC3)c(=O)[nH]2)CC1,5.6%
23,O=C(Nc1ccccc1)N1CCN(c2ccccn2)CC1,-1.4%
24,COCCCn1c(-c2ccccc2Cl)n[nH]c1=S,4.6%
25,COC(=O)c1ccc(N2C(=O)CC(N(C)CCc3ccc(OC)c(OC)c3)C2=O)cc1 (configuration not stated),66% (active)

row,Compound,inhibition
1,O=C(CSc1ncnc2c1cnn2Cc1ccccc1)Nc1ccc2c(c1)OCCO2,0.3%
2,Cn1c(CN2CCCC2)nc2cc(NS(=O)(=O)c3ccc(Cl)cc3)ccc21,-3.8%
3,CCC(C)N=CC1=C(O)CC(c2ccccc2)CC1=O (configuration not stated),-2.1%
4,COc1ccc2c(c1OC)C(=O)N(c1cccc(C)c1)C2=O,1.1%
5,C1=C(c2ccccc2)Nc2nnnn2C1c1cccs1 (configuration not stated),0.7%
6,COP(C)(=O)c1c(C)nn(-c2ccccc2)c1C (configuration not stated),-2.1%
7,CCOC(=O)c1c(NC(=O)Cc2cccs2)sc(C(=O)N2CCCCC2)c1C,-4.7%
8,COC(=O)c1ccc(N2C(=O)CC(SCCN)C2=O)cc1 (configuration not stated),-1.8%
9,CCOc1ccccc1N1CC(C(=O)Nc2nccs2)CC1=O (configuration not stated),-1.1%
10,COc1cccc2cc(C(=O)Nc3cccc(C)n3)c(=O)oc12,4.9%
11,Cc1occc1C(=O)NC(C)CCc1ccccc1 (configuration not stated),6.4%
12,CC(C(=O)O)N1C(=O)CSc2ncccc21 (configuration not stated),2.4%
13,CC(=O)c1ccc(N2CCN(CCC#N)CC2)c(F)c1,8.2%
14,CCCc1nc2ccccc2c(=O)n1/N=C/c1ccccc1O,-1.9%
15,Cc1ccc(C(=O)C2(C)C3c4cc(Br)ccc4OC(=O)C32C(=O)c2ccco2)cc1 (configuration not stated),93.2% (active)
16,COc1cc(CC(=O)OCC(=O)c2ccc3c(c2)OCCO3)cc(OC)c1OC,0.6%
17,COc1ccc(C)cc1-n1nnnc1SCc1cn2ccsc2n1,-3.3%
18,O=C1CCC(=O)N1c1nc2nc(-c3ccccc3)cc(=O)n2[nH]1,-1.6%
19,N#CC1=C(N)N(c2ccc(Oc3ccccc3)cc2)C(=O)C1,1.8%
20,Cc1nc(NCc2ccco2)c2oc3ccccc3c2n1,-2.5%
21,CCCCSC(=S)N(C)C1CCS(=O)(=O)C1 (configuration not stated),-0.4%
22,N/C(=N\OC(=O)c1cccc(Br)c1)c1ccc(Br)cc1,57.6% (active)

# Reference: PubChem BioAssay AID651664 (NMMLSC, 2012)
